Several values for one entry are separate records, joined by “and”; a condition that tells them apart may be missing. Equal entries are not always repeated.
Experiment: yeast growth modulation, basal conditions, primary screen, YJM789 clinical isolate, OD600, 24 h (AID 1089);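 also: growth of clinical yeast isolate S. cerevisiae YJM 789 seeded 1000 cells per well; test concentration not given here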
Conditions: S. cerevisiae YJM789 growth, higher = more signal, called active from +8 up or from −8 down

z-score, inactive:
C=CCN(CCCC)C(=O)C1N(c2ccc(CCO)cc2)C(=O)C2C(C(=O)O)C3C=CC21O3 (stereo not drawn) -0.844 and -0.115
COC(=O)C1=C(C)N(Cc2ccccc2)C2=C3C(=O)N(c4ccccc4)C(=O)[C@@H]3[C@@](O)(C(=O)OC)C(=O)N2[C@@H]1c1ccccc1 0.286 and -1.22
CCC[C@@H]1C[C@@]1(CCC)[C@@H](NC(=O)c1ccc(-c2ccccc2)cc1)c1cccc(Cl)c1 -0.173 and 0.948
C=CCN(C(=O)C(c1cccs1)N(C(=O)/C=C\C(=O)O)c1ccc(CCO)cc1)C(C)(C)C (stereo not drawn) -0.042 and 0.181
C=CCN(Cc1ccccc1)C(=O)C1N(CCCCCCO)C(=O)C2C(C(=O)O)C3C=CC21O3 (stereo not drawn) 0.101 and -1.39
COc1ccc(COC(=O)NN=C2C[C@@H](O)[C@@H](O)[C@@H]3[C@@H]4C(=O)N(C(C)(C)C)C(=O)[C@@H]4CC[C@H]23)cc1 -1.76
O=C1NC(=O)C2C1C=CC(C(O)c1ccc([N+](=O)[O-])cc1)N2Nc1ccc(Cl)cc1Cl (stereo not drawn) -1.44 and -1.78
COC(=O)C1=C(C)N(Cc2ccccc2)C2=C3C(=O)CCC[C@@H]3[C@@](O)(C(=O)OC)C(=O)N2[C@@H]1c1ccccc1 0.494 and -0.978
C[N+](C)(C)CCCCNC(=O)[C@H]1C[C@H]2C(=O)N[C@@H](CCCC[N+](C)(C)C)C(=O)N2[C@H]1c1cccc(OCCO)c1 -0.604 and -0.504
C=CCN(CCCCC)C(=O)C1N(c2ccc(CCO)cc2)C(=O)C2C(C(=O)O)C3C=CC21O3 (stereo not drawn) 0.0099 and -0.194
CC(C)C(=O)N[C@@H]1CCCN1C(=O)C=Cc1ccccc1 -0.91
C[C@@H](ON=C1[C@H]2CCn3c(=O)n(-c4ccccc4)c(=O)n3[C@H]2[C@H](O)[C@@H]2O[C@H]12)c1cn([C@H](CO)Cc2ccccc2)nn1 -0.217
C=CCN1C(=O)[C@]2(O[C@H](CCn3cc(CCO)nn3)[C@@H]([Si](C)(C)c3ccc(OC)cc3)[C@@H]2C)c2cc(N3C(=O)c4cccc5cccc3c45)ccc21 1.25 and 0.648
COC(=O)[C@@]1(Cc2ccc(F)cc2)[C@H]2c3cc(C(=O)N4CCCC4)n(Cc4c(CO)[nH]cc(C)c4=O)c3C[C@H]2CN1C(=O)c1ccccc1 0.786 and 1.14
C=CCN(CCCCC)C(=O)C1N(c2c(Cl)cccc2CO)C(=O)C2C(C(=O)O)C3C=CC21O3 (stereo not drawn) 0.006 and 0.769
C=CCN(C(=O)C1N(c2c(Cl)cccc2CO)C(=O)C2C(C(=O)O)C3C=CC21O3)C(C)(C)C (stereo not drawn) 0.61 and -1.92
COC(=O)[C@@]1(Cc2ccc(OC)cc2)[C@H]2c3cc(C(=O)N(C)C)n(Cc4ccc(O)c(OC)c4)c3C[C@H]2CN1C(=O)c1ccccc1 0.403 and -0.731
C=CCN(C(=O)C1N(C(C)(C)CO)C(=O)C2C(C(=O)O)C3C=CC21O3)c1ccc(OC)cc1 (stereo not drawn) 0.0659 and 1.13
C[N+](C)(C)CCCCNC(=O)[C@@H]1C[C@@H]2C(=O)N[C@@H](CCCC[N+](C)(C)C)C(=O)N2[C@@H]1c1cccc(OCCO)c1 1.27 and 0.389
CCCC[C@@H]1CN2[C@@H](CC[C@@H](C)[C@@H]2c2ccc(Br)cc2)C(=O)O1 0.301 and 0.0912
CCN1C(=O)[C@H]2[C@H]3[C@H](O)[C@H](O)CC(=NOC)[C@@H]3CC[C@H]2C1=O -0.285
C=C[C@H](OC)[C@@H](O)c1ccc(OCCO)cc1 -0.146 and 0.665
COC(=O)C1=C(C)N(Cc2ccccc2)[C@]23O[C@](C(=O)OC)(C(=O)N2[C@@H]1c1ccccc1)[C@@H](c1ccccc1)[C@@H]3C(=O)c1ccccc1 -1.15 and -0.583
